Screening data as filed in PubChem.
An excerpt weighted towards active compounds, which were near 10% of everything screened.
NIH3T3 tox – kills NIH 3T3 cells. Potency, µM (top dose mostly 96.7 µM), without a hit: at the top dose activity change, negative = cytotoxicity, hits mostly inhibitors. NIH 3T3 viability, CellTiter-Glo ATP luminescence, 48-72 h. 4.3% of 94,000 active. AID 1345082; note: nearly all actives have a fitted effect of over 55% in size
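First NIH 3T3 cells are plated at 400 cells/well; next compound is pinned in; then plates incubate 48 or 72 hr at 37 °C; finally CellTiter-Glo is added and luminescence read after 10 min.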
GPT2 inhibitor – blocks human glutamate pyruvate transaminase 2 | Q8TD30 | Recombinant GPT2, coupled pyruvate oxidase/HRP Amplex Red fluorescence | Potency, µM (titrated, usually from 57.7 µM), for the others: at the top dose activity change, negative = inhibition, hits mostly inhibitors | 0.25% of 100,000 active | AID 1671188; note: nearly all actives have a fitted effect of over 60% in size
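Fluorescence of coupled pyruvate oxidase/HRP/Amplex Red system (50uM Amplex, 30 min, dark) reports pyruvate formed by GPT2. Enzyme reaction: 10ng/uL GPT2, 2mM L-alanine, 250uM a-KG, 30 min room temperature, pH 7.5; 50uM AOA control.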
HEK293 tox – HEK 293 cell cytotoxicity. HEK 293 viability, ATP luminescence (CellTiter-Glo), 48-72 h. Potency, µM (doses to about 115 µM), for the others: at the top dose activity change, negative = cytotoxicity, hits mostly inhibitors. 6.6% of 94,000 active; note: nearly all actives have a fitted effect of over 60% in size
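qHTS cytotoxicity; HEK 293, 250 cells/well; compound pinned; 48 or 72 hr, 37 degree Celsius, 5% CO2, 95% humidity; CellTiter-Glo, 10 min RT; luminescence (ATP).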
NPR1 antag – human Npr1 receptor antagonism. 1.6% of 76,000 active. HEK293 hNpr1 GloSensor cGMP, ANP-stimulated luminescence. AID 1347048. P16066. Potency, µM (titrated, usually from 46.3 µM), for inactives: at the highest dose activity change, negative = inhibition, actives largely listed as inhibitors; calls by dose curve; note: nearly all actives have a fitted effect of over 60% in size
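HEK293 cells stably expressing human Npr1 and cGMP GloSensor pGS-40F, loaded 2 h with 2% GloSensor reagent, given compound 30 min at room temperature. Luminescence read before and 20 min after 0.1 nM hNppA.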
FLuc inh – Photinus pyralis luciferase inhibition; P08659; purified P. pyralis luciferase, luminescence, biochemical; Potency, µM (highest dose often 115 µM), usual class: inhibitors; 2.5% of 76,000 active; AID 1347043; note: nearly all actives have a fitted effect of over 65% in size
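Luminescence read by CCD imaging after purified firefly luciferase (10nM final) was added to substrate buffer holding 10uM D-luciferin and 10uM ATP, pH 7.5, pre-dosed with compound.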
Numbers without * were called inactive; i = inactive; u = inconclusive; x = no result shown; ! = a repeat was not active; [ ] = remark or other dose. Unless noted, calls come from the whole dose curve; as a rule, active = well fitted curve in the direction sought with a large enough effect; inconclusive = small, poorly fitted or top-dose-only effect, or another doubt; inactive = no such curve, though single readings can be large; an effect the other way counts as inactive or inconclusive. % is set by controls: 0 for no effect and ±100 for the full control effect; potency is the fitted concentration of half-maximal effect.

SMILES	NIH3T3 tox	GPT2 inhibitor	HEK293 tox	NPR1 antag	FLuc inh
O=C(c1cccc(C(F)(F)F)c1)N1CCOCC2(CN(Cc3ccccc3)C2)C1	7.1µM*	1%[88.5 µM]	7.1µM*	-3%[70.6 µM]	i
Cc1nnc2ccc(N3CCN(C(=O)c4ccccc4Cl)CC3)nn12	u	x	-13%	x	x
Cc1ccc2nc(C3CCN(Cc4ccc(-c5cccs5)cc4)CC3)[nH]c(=O)c2c1	u	-12%	35µM*!	-22%	i
CCCCCC(=O)Nc1nc2c(s1)C[C@@H]1[C@](C)(CO)[C@H](O)CC[C@@]1(C)[C@@H]2CC(=O)N(C)Cc1ccccc1	50µM*	-7%	28µM*	-11%	i
CCOc1ccc(C(=O)N2CCN(c3cc(-c4ccc(OC)cc4)[nH]n3)CC2)cc1	u	i	u	-23%	i
O=C(Nc1ccc(Cl)cc1)N1CCc2nc(C3CC3)nc(-c3ccc(Cl)cc3)c2C1	u	i	28µM*	1%	i
Cn1ccc2c(C(=O)NCCC(N)=O)nc(-c3cccc(C(F)(F)F)c3)cc21	u	-9%[88.5 µM]	89µM*	3%[70.6 µM]	i
CCOCC1(C)COc2ccc(C(=O)Nc3ccc(F)c(Cl)c3)cc2N1 (stereo not drawn)	32µM*	-24%[88.5 µM]	40µM*	u	u
Cc1ccc(S(=O)(=O)N2CCC(OC3CCN(Cc4ccccc4)CC3)CC2)cc1C	35µM*	i	u	-22%	i
CCCN(CC1CCOC1)C(=O)c1cc(F)cc(F)c1 (stereo not drawn)	-2%	i	-13%	3%	i
C[S+](=O)([O-])NC1CCN(Cc2cccc(-c3cccs3)c2)CC1	u	4%	u	x	x
COc1ccc(OC)c(S(=O)(=O)N2CCC(c3nc(-c4cccn4C)no3)CC2)c1	u	-9%	40µM*	x	x
COc1ccc(C(=O)N2CCC3(CC2)N(C)C(=O)CS3(=O)=O)cc1F	-1%	i	-1%	-12%	i
CC1=C[C@@H](CNC2CCOCC2)[C@H](C(C)C)C[C@H]1Cc1nc2ccc(Cl)cc2[nH]1	100µM*	u	u	-4%[70.6 µM]	i
NC(=O)c1csc(S(=O)(=O)N2CCC(CO)(CN3CCCC3)CC2)c1	-18%	1%	-21%	0%	i
CS(=O)(=O)c1ccc(CC(=O)N2CCc3n[nH]c(=O)n3CC2)cc1	i	i	-3%	2%	i
O=C(Cc1ccc(O)cc1)N1CC(CNc2ccccc2)C2(C1)CN(c1ccccc1)C2 (stereo not drawn)	32µM*	-13%[88.5 µM]	50µM*	-26%[70.6 µM]	i
COCCCNC(=O)c1nc2sccn2c1-c1ccc(F)cc1	u	1%[88.5 µM]	-19%[172 µM]	x	x
CSc1ccc(-c2cccc(C(=O)NCCNC(=O)C(C)(C)C)c2)cc1	-15%	i	-7%	x	x
Cc1ccccc1N(C)C1CN([S+](=O)([O-])c2cccs2)C1	u	3%[88.5 µM]	79µM*	-7%[70.6 µM]	i
O=C1NCCCN1C1CCN(Cc2ccccc2OC(F)(F)F)CC1	-25%[138 µM]	i	-15%[172 µM]	4%[70.6 µM]	i
CN(C(=O)Cn1nc2n(c1=O)CCCCC2)C1CCCCC1	-5%	i	-6%	6%	i
COc1ccccc1-c1ccc(C(=O)N2CCC(NC(=O)Cc3cccc(Cl)c3)CC2)cc1	16µM*	4%	16µM*!	x	x
O=C(c1ccc(F)cc1)C1CCN(CCn2c(=O)[nH]c3ccccc3c2=O)CC1	x	4%	x	x	x
COCCOCc1nc(C2CCCCN2C(=O)NCc2ccccc2)no1 (stereo not drawn)	i	i	i	3%	i
SMILES	NIH3T3 tox	GPT2 inhibitor	HEK293 tox	NPR1 antag	FLuc inh
Cn1cc(-c2cnc3[nH]cc(CC(=O)Nc4cccc(F)c4)c3c2)cn1	u	i	45µM*	-23%[70.6 µM]	i
COc1ccc2nc(C[C@@H]3C[C@@H](C(C)C)[C@H](CNC(=O)CCC(=O)O)C=C3C)[nH]c2c1	2%[174 µM]	-14%[88.5 µM]	i	-1%[70.6 µM]	i
Fc1ccc(-c2cc(CC3(NC4CCCCC4)COC3)no2)cc1	-17%[138 µM]	-8%[88.5 µM]	u	1%[70.6 µM]	i
CC(=O)c1ccc(NC(=O)N[C@H]2CO[C@H]3[C@@H]2OC[C@@H]3n2nnnc2Oc2ccc(-n3ccnc3)cc2)cc1	-17%	3%	-12%	-4%	i
COC1CCCN(c2ncccc2-c2cc(-c3ccccc3)nc3c(C)noc23)C1 (stereo not drawn)	u	0%[88.5 µM]	79µM*	-30%[70.6 µM]	i
Cc1ccc(C(=O)CCc2nc(C3CC(=O)N(C4CCCCC4)C3)no2)cc1 (stereo not drawn)	u	i	40µM*	-18%	i
Cc1cc(=O)n(CC(=O)Nc2ccccc2)c(N2CCc3ccccc3C2)n1	u	-6%	32µM*	-17%	i
COc1ccc(F)cc1-c1ccc(CN2CCC(N[S+](=O)([O-])c3ccc(NC(C)=O)cc3)C2)cc1 (stereo not drawn)	u	x	14µM*	x	x
CCOc1ccccc1CN1CC[C@H](CNC(C)=O)[C@H](N(C)C)C1	-28%	4%	-20%	4%	i
Cc1ncsc1CN1CCCCCCNC(=O)[C@@H]2C[C@@H](C(=O)N3CCc4ccccc4C3)C[C@@H]21	-19%	2%	89µM*	-18%	i
CN(C)CCN1CC2(CCCN(C(=O)CCc3cc(=O)[nH]o3)C2)CCC1=O (stereo not drawn)	-9%	-31%	-31%	0%	i
Fc1ccccc1CNc1cc(Cl)nc2ccnn12	u	u	35µM*	u	i
O=C(c1ccc(C(F)(F)F)cc1)N1CCC(C(=O)N2CCC(c3ccccc3)CC2)CC1	u	i	45µM*	x	x
COc1ccc(CCNC(=O)[C@@H]2CCCN2c2nccc(Nc3ccccc3Cl)n2)cc1	-14%	i	u	x	x
Cc1nn(-c2ccccc2)c2c1C(C1CC1)N(C1CCCN(C(=O)c3ccc(F)cc3)C1)C2=O (stereo not drawn)	u	x	32µM*	x	x
CCOc1ccccc1CN1CCn2c(nnc2[C@@H]2C[C@@H](O)CN2C)C1	-5%	i	-8%	-1%	i
CC(=O)Nc1cccc(-c2ccc3ncn(-c4ccc(F)cc4F)c(=O)c3n2)c1	u	-3%[88.5 µM]	89µM*	-2%[70.6 µM]	i
CCOCCCNC(=O)N1CC2CN(CCOC)CC(C1)O2	-13%	i	2%	x	x
O=C(NCc1cccc(F)c1)C1CCN(Cc2ccccc2-c2ccccc2F)CC1	u	x	40µM*	x	x
COc1ncccc1-c1cc2c(nc1OC)nc(CCc1ccccc1)n2C	u	-19%[88.5 µM]	u	-9%[70.6 µM]	i
